Results: the supplement of paper PMC12494721
Where a name gives a salt, the structure may show the parent alone. Values without a mark were called inactive.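 The calls were made as follows: for the amine columns active = adjusted P below 0.05 in both replicates with a change the same way and a mean fold change under 0.8 or over 1.25; inactive = the rest.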

The compounds below were run on Clostridium sporogenes DSM 1664 (assay: fold change of Tryptamine concentration vs plate DMSO controls (fold change (ratio)); higher = more amine produced, active = hit call of the paper (significant change in both replicates, either direction)). Conditions: 20 µM; incubation time: 27 h, anaerobic, 37 °C.
Procedure, shortened: (§1)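 Each value is the fold change relative to DMSO-only wells on the same plate. Four gut bacterial strains were grown anaerobically in mGAM at 37 °C for 27 h in 80 µL wells, starting at OD 0.1 before a 1:1 dilution, with compounds at 20 µM final (sweeteners 50 µM). Whole cultures were extracted with cold acetonitrile/methanol containing 0.1% formic acid, centrifuged, and amines were quantified by LC–triple-quadrupole MS (dynamic MRM) against external calibration curves with within-batch drift correction. Values are means of 2 biological replicates.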

SMILES	fold change of Tryptamine concentration
CS(=O)(=O)NC(=O)c1cc(Oc2ccc(C(F)(F)F)cc2Cl)ccc1[N+](=O)[O-]	0.985
C#C[C@]1(O)C=C[C@H]2[C@@H]3CCC4=CC(=O)CC[C@@H]4[C@H]3CC[C@@]21CC [Gestodene]	1.03
ClC1C(Cl)C(Cl)C(Cl)C(Cl)C1Cl (centres undefined)	0.972
CCOC(=O)OC1=C(c2cc(C)ccc2C)C(=O)N[C@]12CC[C@@H](OC)CC2	0.974
N#Cc1cc(Br)c(O)c(Br)c1	0.955
O=C(CCCN1CCC2(CC1)C(=O)NCN2c1ccccc1)c1ccc(F)cc1 [Spiperone]	0.991
CNC(=O)Oc1cccc(/N=C/N(C)C)c1	1.04
CN(C)C(CSS(=O)(=O)O)CSS(=O)(=O)O	0.933
CN1[C@@H]2C[C@@H](OC(=O)[C@H](CO)c3ccccc3)C[C@H]1[C@@H]1O[C@@H]12 [Scopolamine hydrochloride]	1.2
COP(=S)(OC)Oc1nc(Cl)c(Cl)cc1Cl	0.986
C#CCN(C)[C@H](C)Cc1ccccc1 [Selegiline hydrochloride]	1.11
C[N+]1(C)CCCC(OC(=O)C(O)(c2ccccc2)c2ccccc2)C1 (centres undefined) [Mepenzolate bromide]	1
CCNc1nc(Cl)nc(NC(C)C)n1	0.98
CCc1cc(C)cc(CC)c1-c1c(OC(=O)C(C)(C)C)n2n(c1=O)CCOCC2	1.11
COP(=O)(NC(C)=O)SC (centres undefined)	1.02
CC[C@H]1CCC[C@H](O[C@H]2CC[C@H](N(C)C)[C@@H](C)O2)[C@@H](C)C(=O)C2=C[C@@H]3[C@@H](C=C(C)[C@@H]4C[C@@H](O[C@@H]5O[C@@H](C)[C@H](OC)[C@@H](OC)[C@H]5OC)C[C@@H]34)[C@@H]2CC(=O)O1.CC[C@H]1CCC[C@H](O[C@H]2CC[C@H](N(C)C)[C@@H](C)O2)[C@@H](C)C(=O)C2=C[C@H]3[C@@H]4C[C@H](O[C@@H]5O[C@@H](C)[C@H](OC)[C@@H](OC)[C@H]5OC)C[C@H]4C=C[C@H]3C2CC(=O)O1	0.96
C[C@@H]1C[C@@H]([C@H](O)CC2CC(=O)NC(=O)C2)C(=O)[C@@H](C)C1 [Cycloheximide]	0.956
c1ccc2c(c1)cc1ccc3cccc4ccc2c1c34 [Benzo[a]pyrene]	1.03
N#Cc1sc2c(=O)c3ccccc3c(=O)c=2sc1C#N	0.877

SMILES	fold change of Tryptamine concentration
Cc1cccc2sc3nncn3c12	0.982
CCC1(C)CC(=O)NC(=O)C1 [Bemegride]	1.04
CCOP(=S)(OCC)Oc1cc(C)nc(C(C)C)n1	1.03
CN1CCN(C(=O)OC2c3nccnc3C(=O)N2c2ccc(Cl)cn2)CC1 (centres undefined) [Zopiclone]	1.02
CO[C@]12C[C@@H](COC(=O)c3cncc(Br)c3)CN(C)[C@@H]1Cc1cn(C)c3cccc2c13 [Nicergoline]	0.994
CCOP(=S)(OCC)Oc1nc(Cl)c(Cl)cc1Cl	1.01
C[N+](C)(C)CCCCCCCCCC[N+](C)(C)C [Decamethonium bromide]	1.13
C[C@]12COC(=O)C[C@@H]1CC[C@@H]1[C@@H]2CC[C@@]2(C)[C@H]1CC[C@]2(C)O [Oxandrolone]	0.945
OC(Cc1ccccc1Cl)(Cn1nc[nH]c1=S)C1(Cl)CC1 (centres undefined)	1.02
NCC1(CC(=O)O)CCCCC1 [Gabapentin]	0.986
CC(C)C[C@H]1C(=O)N2CCC[C@H]2[C@]2(O)O[C@](NC(=O)[C@@H]3C=C4c5cccc6[nH]c(Br)c(c56)C[C@H]4N(C)C3)(C(C)C)C(=O)N12 [Bromocryptine mesylate]	0.868
NCC(O)c1ccc(O)cc1 (centres undefined) [Octopamine hydrochloride]	1.04
NCC(CC(=O)O)c1ccc(Cl)cc1 (centres undefined) [Baclofen]	1.06
CC1(C)C(C=C(Cl)Cl)C1C(=O)OC(C#N)c1cccc(Oc2ccccc2)c1 (mixture of isomers)	0.975
C#CCN1C(=O)COc2cc(F)c(N3C(=O)C4=C(CCCC4)C3=O)cc21	1.14
CN1COCN(Cc2cnc(Cl)s2)/C1=N\[N+](=O)[O-]	0.906
CCNC1(c2cccs2)CCCCC1=O (centres undefined) [Tiletamine hydrochloride]	1.04
Cc1cc(C(C#N)c2ccc(Cl)cc2)c(Cl)cc1NC(=O)c1cc(I)cc(I)c1O (centres undefined)	0.0183 (active)

Each compound was assayed on Ruminococcus gnavus DSM 108212 in the same assay as above. Conditions: 20 µM; incubation time: 27 h, anaerobic, 37 °C.
Procedure, shortened: as §1

SMILES	fold change of Tryptamine concentration
CS(=O)(=O)NC(=O)c1cc(Oc2ccc(C(F)(F)F)cc2Cl)ccc1[N+](=O)[O-]	1.02
C#C[C@]1(O)C=C[C@H]2[C@@H]3CCC4=CC(=O)CC[C@@H]4[C@H]3CC[C@@]21CC [Gestodene]	1.01
ClC1C(Cl)C(Cl)C(Cl)C(Cl)C1Cl (centres undefined)	0.98
CCOC(=O)OC1=C(c2cc(C)ccc2C)C(=O)N[C@]12CC[C@@H](OC)CC2	1.02
N#Cc1cc(Br)c(O)c(Br)c1	1.02
O=C(CCCN1CCC2(CC1)C(=O)NCN2c1ccccc1)c1ccc(F)cc1 [Spiperone]	1.01
CNC(=O)Oc1cccc(/N=C/N(C)C)c1	0.993
CN(C)C(CSS(=O)(=O)O)CSS(=O)(=O)O	1.02
CN1[C@@H]2C[C@@H](OC(=O)[C@H](CO)c3ccccc3)C[C@H]1[C@@H]1O[C@@H]12 [Scopolamine hydrochloride]	1.08
COP(=S)(OC)Oc1nc(Cl)c(Cl)cc1Cl	0.898
C#CCN(C)[C@H](C)Cc1ccccc1 [Selegiline hydrochloride]	1.05
C[N+]1(C)CCCC(OC(=O)C(O)(c2ccccc2)c2ccccc2)C1 (centres undefined) [Mepenzolate bromide]	1.03
CCNc1nc(Cl)nc(NC(C)C)n1	1.06
CCc1cc(C)cc(CC)c1-c1c(OC(=O)C(C)(C)C)n2n(c1=O)CCOCC2	0.99
COP(=O)(NC(C)=O)SC (centres undefined)	1
CC[C@H]1CCC[C@H](O[C@H]2CC[C@H](N(C)C)[C@@H](C)O2)[C@@H](C)C(=O)C2=C[C@@H]3[C@@H](C=C(C)[C@@H]4C[C@@H](O[C@@H]5O[C@@H](C)[C@H](OC)[C@@H](OC)[C@H]5OC)C[C@@H]34)[C@@H]2CC(=O)O1.CC[C@H]1CCC[C@H](O[C@H]2CC[C@H](N(C)C)[C@@H](C)O2)[C@@H](C)C(=O)C2=C[C@H]3[C@@H]4C[C@H](O[C@@H]5O[C@@H](C)[C@H](OC)[C@@H](OC)[C@H]5OC)C[C@H]4C=C[C@H]3C2CC(=O)O1	0.984
C[C@@H]1C[C@@H]([C@H](O)CC2CC(=O)NC(=O)C2)C(=O)[C@@H](C)C1 [Cycloheximide]	1.01
c1ccc2c(c1)cc1ccc3cccc4ccc2c1c34 [Benzo[a]pyrene]	1.01
N#Cc1sc2c(=O)c3ccccc3c(=O)c=2sc1C#N	0.906

SMILES	fold change of Tryptamine concentration
Cc1cccc2sc3nncn3c12	0.98
CCC1(C)CC(=O)NC(=O)C1 [Bemegride]	1.03
CCOP(=S)(OCC)Oc1cc(C)nc(C(C)C)n1	0.997
CN1CCN(C(=O)OC2c3nccnc3C(=O)N2c2ccc(Cl)cn2)CC1 (centres undefined) [Zopiclone]	0.989
CO[C@]12C[C@@H](COC(=O)c3cncc(Br)c3)CN(C)[C@@H]1Cc1cn(C)c3cccc2c13 [Nicergoline]	0.968
CCOP(=S)(OCC)Oc1nc(Cl)c(Cl)cc1Cl	0.936
C[N+](C)(C)CCCCCCCCCC[N+](C)(C)C [Decamethonium bromide]	1.13
C[C@]12COC(=O)C[C@@H]1CC[C@@H]1[C@@H]2CC[C@@]2(C)[C@H]1CC[C@]2(C)O [Oxandrolone]	1.01
OC(Cc1ccccc1Cl)(Cn1nc[nH]c1=S)C1(Cl)CC1 (centres undefined)	0.978
NCC1(CC(=O)O)CCCCC1 [Gabapentin]	1.03
CC(C)C[C@H]1C(=O)N2CCC[C@H]2[C@]2(O)O[C@](NC(=O)[C@@H]3C=C4c5cccc6[nH]c(Br)c(c56)C[C@H]4N(C)C3)(C(C)C)C(=O)N12 [Bromocryptine mesylate]	1.03
NCC(O)c1ccc(O)cc1 (centres undefined) [Octopamine hydrochloride]	0.937
NCC(CC(=O)O)c1ccc(Cl)cc1 (centres undefined) [Baclofen]	1.1
CC1(C)C(C=C(Cl)Cl)C1C(=O)OC(C#N)c1cccc(Oc2ccccc2)c1 (mixture of isomers)	1.02
C#CCN1C(=O)COc2cc(F)c(N3C(=O)C4=C(CCCC4)C3=O)cc21	0.98
CN1COCN(Cc2cnc(Cl)s2)/C1=N\[N+](=O)[O-]	0.912
CCNC1(c2cccs2)CCCCC1=O (centres undefined) [Tiletamine hydrochloride]	1.02
Cc1cc(C(C#N)c2ccc(Cl)cc2)c(Cl)cc1NC(=O)c1cc(I)cc(I)c1O (centres undefined)	0.104 (active)
